Each structure is given as a SMILES string. The campaign covered roughly 67,000 compounds. About 300 (0.45%) showed an effect of 50% or more. Only a selection was taken, and strong results are over-represented in it overall.

Sequence of Polyketide synthase Pks13 (Mycobacterium tuberculosis (strain ATCC 25618 / H37Rv)) (I6X8D2 whole entry): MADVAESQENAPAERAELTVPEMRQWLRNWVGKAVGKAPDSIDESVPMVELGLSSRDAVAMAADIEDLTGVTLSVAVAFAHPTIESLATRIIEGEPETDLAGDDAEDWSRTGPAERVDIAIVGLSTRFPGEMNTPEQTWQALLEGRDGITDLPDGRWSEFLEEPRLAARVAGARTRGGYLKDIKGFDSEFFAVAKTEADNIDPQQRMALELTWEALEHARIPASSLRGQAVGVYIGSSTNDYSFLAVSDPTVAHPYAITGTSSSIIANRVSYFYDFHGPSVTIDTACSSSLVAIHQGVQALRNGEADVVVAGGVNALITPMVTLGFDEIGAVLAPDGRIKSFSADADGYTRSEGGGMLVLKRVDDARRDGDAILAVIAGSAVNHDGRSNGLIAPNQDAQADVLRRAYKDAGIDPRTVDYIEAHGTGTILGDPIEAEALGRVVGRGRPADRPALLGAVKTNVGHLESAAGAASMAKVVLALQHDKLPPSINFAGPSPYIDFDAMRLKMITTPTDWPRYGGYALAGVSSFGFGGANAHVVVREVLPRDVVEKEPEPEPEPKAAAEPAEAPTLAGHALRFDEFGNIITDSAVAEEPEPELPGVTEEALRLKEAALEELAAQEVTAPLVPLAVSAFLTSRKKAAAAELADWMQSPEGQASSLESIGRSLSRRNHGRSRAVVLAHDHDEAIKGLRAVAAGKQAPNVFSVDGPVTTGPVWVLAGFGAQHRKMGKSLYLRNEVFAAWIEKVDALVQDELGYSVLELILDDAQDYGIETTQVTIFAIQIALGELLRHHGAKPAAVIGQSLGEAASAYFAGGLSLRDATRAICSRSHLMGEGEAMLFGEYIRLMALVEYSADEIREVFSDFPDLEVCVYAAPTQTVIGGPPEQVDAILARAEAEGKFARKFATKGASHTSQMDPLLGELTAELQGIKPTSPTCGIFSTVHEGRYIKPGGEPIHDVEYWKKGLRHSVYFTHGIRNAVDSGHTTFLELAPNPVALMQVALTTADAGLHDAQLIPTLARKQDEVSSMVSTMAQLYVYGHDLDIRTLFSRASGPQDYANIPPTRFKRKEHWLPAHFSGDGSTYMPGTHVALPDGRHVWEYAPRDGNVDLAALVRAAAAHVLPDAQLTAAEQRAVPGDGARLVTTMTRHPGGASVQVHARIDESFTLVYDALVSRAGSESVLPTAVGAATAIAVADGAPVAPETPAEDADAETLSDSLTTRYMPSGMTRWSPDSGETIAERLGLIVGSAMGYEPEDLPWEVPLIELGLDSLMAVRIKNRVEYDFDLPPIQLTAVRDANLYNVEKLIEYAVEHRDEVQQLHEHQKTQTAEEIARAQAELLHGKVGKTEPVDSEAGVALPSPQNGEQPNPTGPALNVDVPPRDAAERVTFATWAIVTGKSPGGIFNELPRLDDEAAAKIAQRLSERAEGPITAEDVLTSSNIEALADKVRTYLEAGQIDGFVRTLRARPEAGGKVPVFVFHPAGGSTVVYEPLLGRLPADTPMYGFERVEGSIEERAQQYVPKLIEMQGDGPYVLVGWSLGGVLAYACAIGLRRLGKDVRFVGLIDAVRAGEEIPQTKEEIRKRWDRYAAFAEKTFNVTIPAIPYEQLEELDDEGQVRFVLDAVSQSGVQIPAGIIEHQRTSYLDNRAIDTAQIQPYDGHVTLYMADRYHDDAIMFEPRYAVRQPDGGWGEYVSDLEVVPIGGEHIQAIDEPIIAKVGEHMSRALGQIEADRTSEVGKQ

The test concerns the target Polyketide synthase Pks13 (Mycobacterium tuberculosis (strain ATCC 25618 / H37Rv)) (UniProt I6X8D2). Nature of the test: Mycobacterium tuberculosis Polyketide synthase 13 Thioesterase (PKS13). It counts as functional. The arrangement: scale not given: in the data most compounds retested in dose-response had high values. The note with it: 30 µM.
Take `CN1CCN(C(=O)[C@@H]2CCO[C@@H]3CCN(c4ncccn4)C[C@@H]32)CC1`: the Percent Effect is -7.46%.
As to `Cc1cnc2c(C(=O)N3CCCC(OCc4ccccn4)C3)cnn2c1` (stereo not drawn), the Percent Effect stood at 81.5%.
On to `c1coc(CN2C[C@@H]3OCCN(CCN4CCCC4)[C@@H]3C2)c1`, for which the Percent Effect was -17.4%.
Under `CS(=O)(=O)NC[C@]12COC[C@H]1CN(C(=O)c1ccncn1)C2` stands -5.6%; under `Cc1n[nH]c(SCC(=O)N2C[C@H]3CC[C@@H]2CN(c2ncccn2)C3)n1`, 53.5%; under `Cc1cc(C(=O)N2C[C@H]3CC[C@@H]2CN(C(=O)c2ccncc2)C3)cs1`, -6.64%.
Under `O=C(c1cccc(F)c1)N1CC[C@H]2[C@H]1CCN2CC1CCOCC1` stands -17.7%; under `CN1CCN(C(=O)[C@H]2C[C@@H]3CN(c4ncc(F)cn4)C[C@@H]3N2C)CC1`, -4.39%.
With `Cn1ccc(C(=O)NCc2cccc(NC(=O)C3CCC3)c2)cc1=O`, the Percent Effect was 107%.
Take `CCn1cc(-c2cc(-c3ccn(C)c3)nc(N)c2C#N)cc1C#N`: the Percent Effect came out at 58.3%.
Turning to `Cn1cncc1C(=O)N1C[C@@H]2CCN(c3cnccn3)C[C@@H]2C1`, the Percent Effect was -6.26%.
Consider `O=C(Cc1cccc(F)c1)N1CCN2C[C@H](Oc3cncnc3)C[C@H]2C1`, for which the Percent Effect was determined as -1.46%.
Under `CC(C)c1nc2n(n1)CC(NCc1ncc(-c3ccccc3)o1)CC2` (stereo not drawn) stands -14.9%.
For `CO[C@H]1CCN(S(=O)(=O)N(C)C)[C@@H]2CN(Cc3cccnc3)C[C@H]12`, the Percent Effect came to 12.3%.
Under `O=C1CNc2ncnc(N3CCN(Cc4ccccc4F)CC3)c2N1` stands 84.6%; under `COc1ccc(-n2nnnc2C(C)(C)Nc2ccc(C)cc2C)cc1`, -14.4%; under `Fc1cnc(N2CC[C@@H](N3CCOCC3)[C@@H]2Cc2ccccc2)nc1`, -4.97%.
For `COc1ccc(NC(=O)Cn2c(=O)nc(N)c3cc(C)sc32)cc1`, the Percent Effect was -1.59%.
Take `CC(C)c1nccc([C@@H]2C[C@@H]3CCN(Cc4ccco4)C[C@H]3O2)n1`: the Percent Effect stood at -17.2%.
As to `O=C1CO[C@H]2CN(Cc3ccccc3Br)C[C@@H]2N1`, the Percent Effect is 5.27%.
Take `COc1ccc(NC(C)C(=O)N2CCN(c3ncccn3)CC2)cn1` (stereo not drawn): the Percent Effect amounted to 4.94%.
Under `CO[C@@H]1CCN(c2ncc(F)cn2)[C@@H]2CN(CC3CC3)C[C@@H]21` stands -32.1%.
For the compound `COCCN(C)CC(=O)N1C[C@H]2CC[C@@H]1CN(C(=O)c1ccncc1)C2`, the Percent Effect was -9.17%.
Take `CN(C)C(=O)[C@H]1C[C@@H]2CCN(C3CCOCC3)C[C@H]2O1`: the Percent Effect was -11.1%.
Consider `Cn1ncc2c1CN(Cc1cccnc1)CC2COCC1CC1` (stereo not drawn), for which the Percent Effect was 60.5%.
Under `Cn1ccc(C(=O)NCc2ccc(CN3CCCC3)cc2)cc1=O` stands -2.41%; under `O=C(O)c1ccc2ccc(N3CCN(CC4CC4)CC3)n2c1`, 9.49%.
For `O=C(NC1CCC1)[C@H]1C[C@@H]2CN(S(=O)(=O)c3ccccc3)C[C@H]1O2`, the Percent Effect amounted to -31.3%.
With `CC(C)c1cc(CN2CCNCC2)no1`, the Percent Effect was 18.9%.
Under `CN(C)C[C@H]1OC[C@@H]2CCN(C(=O)NCc3cccc(F)c3)C[C@@H]21` stands -18.3%.
Take `CC(C)NC(=O)[C@@H]1CN(C(=O)C2CC2)C[C@]12Cc1ccccc1C(=O)N2`: the Percent Effect came out at 52.6%.
Under `Cc1ccccc1-n1cc(CN(C)C[C@@H]2CCCN3CCCC[C@H]23)cn1` stands -16.8%; under `COCCS(=O)(=O)NCC(C)c1cccc(C)c1` (stereo not drawn), -20.8%.
Under `CCOc1ccc2nc(CN3CCC(CNC(C)=O)C3)ccc2c1` (stereo not drawn) stands -18.1%.
With `CC(C)N1CCO[C@H]2CN(Cc3cc[nH]n3)C[C@H]21`, the Percent Effect is -16.1%.
With `CN1CCc2c(sc3c2C(=O)NC(/C=C/c2ccccc2)N3)C1` (stereo not drawn), the Percent Effect is 33.3%.
Regarding `CN(C)C[C@H]1OC[C@@H]2CCN(C(=O)c3ccc[nH]3)C[C@@H]21`, the Percent Effect is 11.4%.
Under `Cc1csc2ncc(-c3ccnc(N4CCC[C@@H]4CO)n3)c(=O)n12` stands 27.3%; under `COCCC(=O)N1C[C@H]2CN(Cc3cccnc3)C(=O)[C@H]2C1`, -37.5%; under `CO[C@@H]1CCC[C@@H](N(C)C(=O)c2cn3cc(C)ccc3n2)[C@H]1O`, -3.51%.
In the case of `NC(=O)COc1ccc(CN2CC[C@@]3(O)CCCC[C@H]3C2)cc1Cl`, the Percent Effect was -1.23%.
Under `Cc1ccc(-c2ncc(C(=O)NCCNc3ncccn3)s2)c(C)c1` stands 70.6%; under `CC(C)N(CCC#N)C(=O)c1cnc(-c2ccc3c(c2)OCO3)s1`, 46.5%.
For `CN(C)CCN1CCC(CNCc2c[nH]nc2C(C)(C)C)CC1`, the Percent Effect was -14.5%.
Turning to `COc1cc(/C=C/c2ncc(C(=O)O)s2)cc(Cl)c1OC`, the Percent Effect was 16.6%.
Consider `CCN1C(=O)C[C@@H]2[C@@H]1CCN2S(=O)(=O)c1ccc(OC)cc1`, for which the Percent Effect was found to be -42.1%.
As for `COc1ccc(-c2ccnc3nc(N4CCCC4)[nH]c(=O)c23)cc1OC`, the Percent Effect was -15.2%.
On to `CNC(=O)c1cc2c(nc1NCC1CC1)CCN(c1ccncn1)CC2`, for which the Percent Effect was -246%.
Under `Cc1cnn(CC2CCCN2Cc2cc(=O)n3cccc(C)c3n2)c1` (stereo not drawn) stands -5.2%.
Under `Cc1cnc(N2CCCC(O)C2)nc1-c1ccnn1C` (stereo not drawn) stands 5.81%; under `O=C1[C@@H]2CN(c3ncc(Cl)cc3F)C[C@]2(C(=O)O)CN1CC1CC1`, 5.43%.
Under `O=C(c1cc2cc(F)ccc2[nH]1)N1CCC(Nc2ccc(F)cc2)CC1` stands 70.6%.
Consider `O=C(c1ccc(-n2cncn2)cc1)N1CCN(c2cnccn2)CC1`, for which the Percent Effect is -11.1%.
On to `Cn1nccc1NC(=O)c1cccc(CN2C[C@H]3CC[C@@H](C2)N3)c1`, for which the Percent Effect was -14.8%.
As to `Cc1ccoc1C(=O)N1C[C@@H]2[C@@H](C1)OCC(=O)N2Cc1cccnc1`, the Percent Effect is -9.46%.
Take `Cc1ccccc1CN1C[C@@H]2OCC(=O)N(CC(N)=O)[C@@H]2C1`: the Percent Effect is -35.3%.
On to `COCC(=O)N1CC[C@H]2C[C@H](c3nnc(C4CC4)o3)O[C@@H]2C1`, for which the Percent Effect is -6.34%.
For the compound `O=C1[C@@H]2CCN(C3CCOCC3)C[C@@H]2OCCN1Cc1cccnc1`, the Percent Effect was -7.59%.

For the origin of these results see ChEMBL document CHEMBL3988442, “University of Dundee, Small-Polar-MMV Screening Library” (2021).
